GRK2 inh = human GRK2 inhibition via aptamer displacement. bead flow cytometry, FAM-aptamer displacement from GRK2. inhibition of aptamer binding, % at 10 µM. 0.59% of 330,000 active;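 active = inhibition of aptamer binding above 40%, roughly 3 SD of noise, on plates passing a quality check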;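 note: median bead fluorescence of bound FAM aptamer so fluorescent compounds give negative values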
PP1 counter = blocks human PP1-alpha phosphatase, a PP5 counter-screen. P62136. purified PP1alpha, OMFP fluorescence. inhibition, % at 6.7 µM. 0.9% of 320,000 active. AID 2235;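 active = inhibition above the mean inhibition of all tested compounds plus 3 SD, computed separately for each screening campaign, cut at about 15% in these data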
Target sequence (P62136 whole entry, looked up): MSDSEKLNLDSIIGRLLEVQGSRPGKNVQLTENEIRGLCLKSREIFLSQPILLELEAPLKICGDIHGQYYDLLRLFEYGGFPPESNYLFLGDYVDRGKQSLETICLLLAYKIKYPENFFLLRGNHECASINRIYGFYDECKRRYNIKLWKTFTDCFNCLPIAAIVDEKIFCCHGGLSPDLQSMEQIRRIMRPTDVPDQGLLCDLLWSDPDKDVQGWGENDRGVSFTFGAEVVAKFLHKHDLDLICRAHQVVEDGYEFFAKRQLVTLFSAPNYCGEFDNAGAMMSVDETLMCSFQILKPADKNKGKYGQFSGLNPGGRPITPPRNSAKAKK
NadD inh = blocks S. aureus nicotinate mononucleotide adenylyltransferase | 0.78% of 360,000 active | inhibition, % at 20 µM | AID 602399 | purified NadD enzyme, colorimetric absorbance read-out; in the data active = inhibition above about 26%
Granule exo inh = lytic granule exocytosis inhibition | TALL-104 LAMP-1 surface exposure, flow cytometry; cells stimulated with thapsigargin and PMA | inhibition, % at 10 µM | 0.66% of 360,000 active;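 active = inhibition above about 55%, limit read from the data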
B2AR ag = agonists of human beta-2 adrenergic receptor inducing internalization; P07550; Am2.2-beta2AR cells, FAP receptor internalization, flow cytometry; response, % (concentration not given with the values); 0.43% of 340,000 active; AID 504454;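 active = response above a set limit, near 3 SD of response in nonfluorescent compounds, cut at about 42% in these data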
Exocytosis CP01 = blocks lytic granule exocytosis; shares compounds with Granule exo inh; TALL-104 cells, LAMP-1 externalization, flow cytometry; stimulated with PMA plus thapsigargin; inhibition, % at 10 µM; 11% of 1,500 active; AID 651954; in the data active = inhibition above about 60%
Of the large screens only hits and unclear results are named; the others gave an inactive call (follow-up assays come after a bar, where shown). In the library only some 2.9% were active in any assay of this set; here they are far more common.

N#C/C(=C\c1ccc(-c2cccc(Cl)c2)o1)C(=O)Nc1cccc2cccnc12	none
COc1ccc2oc(=N)c(-c3nnc4n3CCCCC4)cc2c1	Granule exo inh 56 | Exocytosis CP01 inactive
c1ccc(COc2ccc(-c3cc4nc(NCCN5CCOCC5)ccn4n3)cc2)cc1	Granule exo inh 61 (no result: GRK2 inh, PP1 counter, B2AR ag) | Exocytosis CP01 inactive
Cc1ccc(S(=O)(=O)N2CCC(=O)N(C(COCc3ccccc3)Cc3ccccc3)CC2)cc1 (centres undefined)	Granule exo inh 89.8 | Exocytosis CP01 inactive
COc1ccc(C(C)=O)cc1COC(=O)c1cc2ccccc2cc1O	Granule exo inh 91 | Exocytosis CP01 inactive
NNC(=O)c1cc(-c2cccs2)nc2ccccc12	none
COc1ccc(OC)c(Nc2nc(-c3ccncc3)nc3ccccc23)c1	Granule exo inh 83 (no result: PP1 counter) | Exocytosis CP01 inactive
O=C(Nc1nnc(-c2ccco2)o1)c1ccc(S(=O)(=O)N2CCCCC2)cc1	none (no result: GRK2 inh, PP1 counter, B2AR ag)
CCN(CC(=O)NCc1cccs1)C(=O)c1cccc(S(=O)(=O)N2CCc3ccccc32)c1	Granule exo inh 64.9 | Exocytosis CP01 inactive
COc1ccc(C(=O)NCc2c(C)nn(Cc3ccccc3)c2C)cc1S(=O)(=O)N1CCOCC1	none
COc1ccc2cc(C(=O)NCc3ccccc3CN3CCCC3)ccc2c1	none
O=C(CN1CCN(Cc2ccccc2)CC1)Nc1ccccc1	none
Cc1cc(N2CCCC2)ccc1/C=C1\NC(=S)N(C)C1=O	none
COc1ccc2nc3cccc(OC)c3nc2c1	none
COc1ccc(C(=O)Nc2ccc(Cl)cc2C(=O)NCc2ccco2)cc1OC	Granule exo inh 60 | Exocytosis CP01 inactive
O=C(C1CC(=O)N(c2ccccc2)C1)N1CCN(c2ccccc2)CC1 (centres undefined)	none
O=C(O)CN1C(=O)/C(=C\c2ccccc2OCc2ccccc2)SC1=S	none (no result: GRK2 inh, PP1 counter, B2AR ag)
O=c1c2cc(F)ccc2sn1-c1ccccc1Cl	Granule exo inh 64 (no result: GRK2 inh, PP1 counter, B2AR ag) | Exocytosis CP01 103
CNS(=O)(=O)c1cccc(C(=O)OC2CCCCC2=O)c1 (centres undefined)	none
CC1(C2CC2)NC(=O)N(CC(=O)NCC(=O)Nc2ccc(F)c(F)c2F)C1=O (centres undefined)	Granule exo inh 56 (no result: PP1 counter) | Exocytosis CP01 inactive
Cc1ccc(NC(=O)c2nc(S(=O)(=O)Cc3ccccc3)ncc2Cl)cc1	none
COC(=O)c1ccccc1NS(=O)(=O)c1ccc(Cl)nc1	Granule exo inh 85.9 | Exocytosis CP01 inactive
CCCCCCCCC(c1nc2ccccc2[nH]1)N1CCN=C1c1cc2ccccc2[nH]1 (centres undefined)	Granule exo inh 76 (no result: GRK2 inh, PP1 counter, B2AR ag) | Exocytosis CP01 inactive
CCOC(=O)c1nnc(-c2ccc(C)cc2)nc1Sc1ccccc1Cl	Granule exo inh 78.6 | Exocytosis CP01 inactive
CCN(CC)C(=O)C1=C(C)N(Cc2ccccc2)C(=O)C(CC(=O)NCc2ccco2)C1 (centres undefined)	none (no result: GRK2 inh, PP1 counter, B2AR ag)
O=C(NCCCN1CCCC1=O)C1CCN(S(=O)(=O)c2cc(C(F)(F)F)ccc2Cl)CC1	Granule exo inh 89.8 | Exocytosis CP01 inactive
Cc1cnn(CCC(=O)NNC(=S)Nc2cccc(Cl)c2)c1	none
CCc1cccc(C)c1NC(=O)c1cccc(N(C)C)c1	Granule exo inh 69.5 | Exocytosis CP01 inactive
Cc1ccccc1CN1CCc2cc([N+](=O)[O-])ccc21	Granule exo inh 114.7 | Exocytosis CP01 inactive
CCc1nc2ccc(C(=O)NC3CCN(Cc4ccccc4)CC3)cn2c1N(C)Cc1cc2ccccc2s1	Granule exo inh 59 (no result: GRK2 inh, PP1 counter, B2AR ag) | Exocytosis CP01 65
COc1ccc(N2CCN(c3ncnc4scc(-c5ccc(C)cc5)c34)CC2)cc1	Granule exo inh 80.4 | Exocytosis CP01 inactive
O=C(Cn1sc2ccccc2c1=O)NC12CC3CC(CC(C3)C1)C2	Granule exo inh 104 | Exocytosis CP01 100
c1ccc(CCC2CCCCN2Cc2cn[nH]c2-c2cc3ccccc3o2)nc1 (centres undefined)	none
O=C(Oc1ccc2ccccc2c1)c1ccco1	none
CCOC(=O)c1nnc(-c2ccccc2)nc1Sc1c(Cl)cccc1Cl	Granule exo inh 95.8 | Exocytosis CP01 inactive
CCOc1cc(/C=C2\C(=O)N(c3ccc(C(N)=O)cc3)N=C2C)ccc1OC(=O)c1cccs1	none
Cc1cc(O)c(Sc2ncn[nH]2)cc1NS(=O)(=O)c1ccc(Cl)cc1	none
CC(=O)c1c(C)oc2c1cc(O)c1ccccc12	Granule exo inh 89 | Exocytosis CP01 inactive
COc1ccc(CN2CCCC(N3CCN(c4cccc(Cl)c4)CC3)C2)cc1OC (centres undefined)	Granule exo inh 67.2 (no result: PP1 counter) | Exocytosis CP01 inactive
Cc1cccn2c(=O)c3cc(C(=O)NC4CCCC4)c(=N)n(CCc4ccccc4)c3nc12	Granule exo inh 68.7, B2AR ag 78.7 | Exocytosis CP01 inactive
CC(C)(C)c1ccc(-c2nnc(SCC(=O)NC3CC3)o2)cc1	none
CC(C)N(C(=O)COC(=O)CNC(=O)c1ccc(Br)cc1)c1ccccc1	none
Oc1c(Cl)cc(CN2CCCCC2)c2cccnc12	none
COc1ccc(-c2cc(NC=O)c3ncc(-c4cccc(OC)c4)n3c2)cc1	Granule exo inh 63 (no result: GRK2 inh, PP1 counter, B2AR ag) | Exocytosis CP01 74
CCCC(O)(CCN1CCCCC1)c1ccc(OCC)cc1 (centres undefined)	none
Cc1ccc(C)c(N2CCN(C(=O)c3ccc4nsnc4c3)CC2)c1	none
COc1ccc(S(=O)(=O)c2c(O)cc(C)c(NS(=O)(=O)c3ccccc3)c2C)cc1	Granule exo inh 70 | Exocytosis CP01 inactive
CCOC(=O)N1CCN(C(=O)c2ccc3c(=O)n4c(nc3c2)CCCCC4)CC1	none (no result: NadD inh, Granule exo inh, B2AR ag)
CCOC(=O)c1c(CSc2cccs2)n(C)c2cc(Br)c(O)c(CN(C)C)c12	Granule exo inh 89.6 | Exocytosis CP01 inactive
COc1ccc(NC(=O)c2c(C)nn(Cc3ccccc3)c2C)cc1S(=O)(=O)N(C)C	Granule exo inh 71 | Exocytosis CP01 inactive
O=C(CN1C(=O)/C(=C\c2cccc(Br)c2)Oc2ccccc21)NCCCN1CCOCC1	Granule exo inh 64 | Exocytosis CP01 96
Cc1ccc(NC(=O)CSc2nc(=O)n(Cc3ccncc3)c3c2CCC3)c(C)c1	Granule exo inh 58.6 | Exocytosis CP01 inactive
CCCCN1C(=O)C(C(=O)OCc2ccccc2)CC2=C1CCCC2=O (centres undefined)	none (no result: GRK2 inh, PP1 counter)
O=C1NC(=O)/C(=C/c2cccc3ccccc23)S1	none
c1ccc2c(NCCc3c[nH]c4ccccc34)c3ccccc3nc2c1	Granule exo inh 72 | Exocytosis CP01 inactive
O=C(N/N=C/c1ccc(Cl)c([N+](=O)[O-])c1)c1cc(-c2ccccc2)nc2ccccc12	none
CC(C)=CCC[C@H](C)C[C@@H]1CC2=C(C(=O)OC(C)(C)O2)[C@@H](c2ccc(F)cc2)O1	none (no result: GRK2 inh, PP1 counter, B2AR ag)
O=C(c1[nH]c(C(F)(F)F)nc1-c1ccccc1)N1CCOCC1	none (no result: GRK2 inh, PP1 counter, B2AR ag)
O=C(Nc1nc(-c2cccc([N+](=O)[O-])c2)cs1)C(c1ccccc1)c1ccccc1	none
Cc1cccc(NC(=O)c2cc([N+](=O)[O-])ccc2N2CCCCC2)n1	none
